Common to all, as to assay: PBM; 200 nM protein, PBS
What all share (conditions): dsDNA, one strand shown

Test [1] has as its target T1, SIX6 (Homo sapiens, UniProt O95475 114-200, L167I).
T1 sequence: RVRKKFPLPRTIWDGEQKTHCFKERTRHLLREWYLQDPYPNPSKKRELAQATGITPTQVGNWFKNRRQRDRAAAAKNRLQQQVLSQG

For test [2], the target named is T2, SIX6 (Homo sapiens, UniProt O95475 114-200, H141N).
T2 sequence: T1 sequence with H28N, I54L

In test [3] the target is T3, SIX6 (Homo sapiens, UniProt O95475 114-200, T165G).
T3 sequence: T1 sequence with T52G, I54L

The target of test [4] is T4, SIX6 (Homo sapiens, UniProt O95475 114-200, T165A).
T4 sequence: T1 sequence with T52A, I54L

Test [5] addresses T5, SIX6 (Homo sapiens, UniProt O95475 114-200, L167V).
T5 sequence: T1 sequence with I54V

The target of test [6] is T6, SIX6 (Homo sapiens, UniProt O95475 114-200, T165I).
T6 sequence: T1 sequence with T52I, I54L

In test [7] the target is T7, SIX6 (Homo sapiens, UniProt O95475 114-200, T165P).
T7 sequence: T1 sequence with T52P, I54L

For test [8], the target named is T8, SIX6 (Homo sapiens, UniProt O95475 114-200, L167M).
T8 sequence: T1 sequence with I54M

Test [9] addresses T9, SIX6 (Homo sapiens, UniProt O95475 114-200, L143M).
T9 sequence: T1 sequence with L30M, I54L

The target of test [10] is T10, SIX6 (Homo sapiens, UniProt O95475 114-200, L143I).
T10 sequence: T1 sequence with L30I, I54L

The target of test [11] is T11, SIX6 (Homo sapiens, UniProt O95475 114-200, T139Q).
T11 sequence: T1 sequence with T26Q, I54L

The target in test [12] is T12, SIX6 (Homo sapiens, UniProt O95475 114-200).
T12 sequence: T1 sequence with I54L

Residue numbers refer to the chain shown, from its start.

CATATCAA: the binding signal was 11.2 upbm affinity estimate (log intensity, higher = more binding, comparable within an allelic series) with SIX6 [1]; 11.1 upbm affinity estimate (log intensity, higher = more binding, comparable within an allelic series) in the test with SIX6 [2]; 11.2 upbm affinity estimate (log intensity, higher = more binding, comparable within an allelic series) in the test with SIX6 [3]; 11.2 upbm affinity estimate (log intensity, higher = more binding, comparable within an allelic series) in the test with SIX6 [4]; 10.9 upbm affinity estimate (log intensity, higher = more binding, comparable within an allelic series) with SIX6 [5]; 11 upbm affinity estimate (log intensity, higher = more binding, comparable within an allelic series) in the test with SIX6 [6].

Turning to CGGTGTCA, the binding signal is 10.3 upbm affinity estimate (log intensity, higher = more binding, comparable within an allelic series) in the test with SIX6 [1]; 9.3 upbm affinity estimate (log intensity, higher = more binding, comparable within an allelic series) in the test with SIX6 [7]; 9.76 upbm affinity estimate (log intensity, higher = more binding, comparable within an allelic series) with SIX6 [8]; 11.1 upbm affinity estimate (log intensity, higher = more binding, comparable within an allelic series) with SIX6 [4].

Take GGTGTCAC: the binding signal in the test with SIX6 [1] is 10.3 upbm affinity estimate (log intensity, higher = more binding, comparable within an allelic series); with SIX6 [8] it was 9.69 upbm affinity estimate (log intensity, higher = more binding, comparable within an allelic series); in the test with SIX6 [3] it was 11.1 upbm affinity estimate (log intensity, higher = more binding, comparable within an allelic series); with SIX6 [4] it was 11.1 upbm affinity estimate (log intensity, higher = more binding, comparable within an allelic series).

Turning to GTATCTTA, the binding signal is 10.7 upbm affinity estimate (log intensity, higher = more binding, comparable within an allelic series) in the test with SIX6 [1]; 10.7 upbm affinity estimate (log intensity, higher = more binding, comparable within an allelic series) with SIX6 [2]; 9.9 upbm affinity estimate (log intensity, higher = more binding, comparable within an allelic series) with SIX6 [7]; 10.3 upbm affinity estimate (log intensity, higher = more binding, comparable within an allelic series) with SIX6 [8]; 10.5 upbm affinity estimate (log intensity, higher = more binding, comparable within an allelic series) in the test with SIX6 [9]; 10.2 upbm affinity estimate (log intensity, higher = more binding, comparable within an allelic series) with SIX6 [10]. In addition, the binding signal in the test with SIX6 [3] was 10.8 upbm affinity estimate (log intensity, higher = more binding, comparable within an allelic series); in the test with SIX6 [11] it was 11 upbm affinity estimate (log intensity, higher = more binding, comparable within an allelic series); with SIX6 [4], 10.6 upbm affinity estimate (log intensity, higher = more binding, comparable within an allelic series); in the test with SIX6 [5], 10.6 upbm affinity estimate (log intensity, higher = more binding, comparable within an allelic series); in the test with SIX6 [12], 10.5 upbm affinity estimate (log intensity, higher = more binding, comparable within an allelic series); in the test with SIX6 [6] it was 10.5 upbm affinity estimate (log intensity, higher = more binding, comparable within an allelic series).

As to ATATCACC, the binding signal is 11.2 upbm affinity estimate (log intensity, higher = more binding, comparable within an allelic series) in the test with SIX6 [1]; 11.1 upbm affinity estimate (log intensity, higher = more binding, comparable within an allelic series) with SIX6 [2]; 11.2 upbm affinity estimate (log intensity, higher = more binding, comparable within an allelic series) in the test with SIX6 [3]; 11.1 upbm affinity estimate (log intensity, higher = more binding, comparable within an allelic series) in the test with SIX6 [4]; 10.9 upbm affinity estimate (log intensity, higher = more binding, comparable within an allelic series) with SIX6 [5]; 10.9 upbm affinity estimate (log intensity, higher = more binding, comparable within an allelic series) with SIX6 [6].

Take ATCCTAAT: the binding signal is 10.2 upbm affinity estimate (log intensity, higher = more binding, comparable within an allelic series) in the test with SIX6 [1]; 10.2 upbm affinity estimate (log intensity, higher = more binding, comparable within an allelic series) in the test with SIX6 [2]; 10.1 upbm affinity estimate (log intensity, higher = more binding, comparable within an allelic series) with SIX6 [8]; 10.2 upbm affinity estimate (log intensity, higher = more binding, comparable within an allelic series) with SIX6 [9]; 10.2 upbm affinity estimate (log intensity, higher = more binding, comparable within an allelic series) in the test with SIX6 [3]; 10.5 upbm affinity estimate (log intensity, higher = more binding, comparable within an allelic series) with SIX6 [11]. The binding signal with SIX6 [4] is 10.2 upbm affinity estimate (log intensity, higher = more binding, comparable within an allelic series); in the test with SIX6 [5], 10.1 upbm affinity estimate (log intensity, higher = more binding, comparable within an allelic series); in the test with SIX6 [12], 10.2 upbm affinity estimate (log intensity, higher = more binding, comparable within an allelic series); with SIX6 [6], 10.2 upbm affinity estimate (log intensity, higher = more binding, comparable within an allelic series).

Consider ACAATACT, for which the binding signal in the test with SIX6 [1] was 10.3 upbm affinity estimate (log intensity, higher = more binding, comparable within an allelic series); with SIX6 [2] it was 10.2 upbm affinity estimate (log intensity, higher = more binding, comparable within an allelic series); with SIX6 [8] it was 10.2 upbm affinity estimate (log intensity, higher = more binding, comparable within an allelic series); with SIX6 [9], 10.4 upbm affinity estimate (log intensity, higher = more binding, comparable within an allelic series); with SIX6 [10], 10.1 upbm affinity estimate (log intensity, higher = more binding, comparable within an allelic series); with SIX6 [3], 10.3 upbm affinity estimate (log intensity, higher = more binding, comparable within an allelic series). The binding signal in the test with SIX6 [11] was 10.5 upbm affinity estimate (log intensity, higher = more binding, comparable within an allelic series); in the test with SIX6 [4], 10.3 upbm affinity estimate (log intensity, higher = more binding, comparable within an allelic series); in the test with SIX6 [5], 10.2 upbm affinity estimate (log intensity, higher = more binding, comparable within an allelic series); with SIX6 [12], 10.2 upbm affinity estimate (log intensity, higher = more binding, comparable within an allelic series); with SIX6 [6], 10.2 upbm affinity estimate (log intensity, higher = more binding, comparable within an allelic series).

For AAGGTATC, the binding signal was 11.1 upbm affinity estimate (log intensity, higher = more binding, comparable within an allelic series) with SIX6 [1] and 11 upbm affinity estimate (log intensity, higher = more binding, comparable within an allelic series) with SIX6 [2].

Take CTATACTA: the binding signal with SIX6 [1] was 10.2 upbm affinity estimate (log intensity, higher = more binding, comparable within an allelic series); with SIX6 [2] it was 10.1 upbm affinity estimate (log intensity, higher = more binding, comparable within an allelic series); with SIX6 [8], 10.2 upbm affinity estimate (log intensity, higher = more binding, comparable within an allelic series); with SIX6 [3], 10.2 upbm affinity estimate (log intensity, higher = more binding, comparable within an allelic series); in the test with SIX6 [5] it was 10.1 upbm affinity estimate (log intensity, higher = more binding, comparable within an allelic series); in the test with SIX6 [12], 10.2 upbm affinity estimate (log intensity, higher = more binding, comparable within an allelic series). Moreover, the binding signal with SIX6 [6] is 10.1 upbm affinity estimate (log intensity, higher = more binding, comparable within an allelic series).

As for AGTATCAA, the binding signal is 11.1 upbm affinity estimate (log intensity, higher = more binding, comparable within an allelic series) with SIX6 [1]; 11.1 upbm affinity estimate (log intensity, higher = more binding, comparable within an allelic series) with SIX6 [2]; 11.1 upbm affinity estimate (log intensity, higher = more binding, comparable within an allelic series) with SIX6 [3]; 11.1 upbm affinity estimate (log intensity, higher = more binding, comparable within an allelic series) in the test with SIX6 [4].

Source of the values: paper PMC11006913.
